Experiment [1] is described as follows: qHTS assay to identify small molecule agonists of the TGF-beta/Smad signaling pathway (AID 1346859; active means well fitted activation curve with a large enough effect in the signal ratio in the repeat runs, not every such curve was filed as active; the % refers to the signal ratio). To be noted: SBE-bla HEK293T, TGF-beta/Smad beta-lactamase reporter, 5 h; series mostly up to 76.8 µM. Summed up: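 Each well held 4,000 SBE-bla HEK 293T cells incubated overnight before compound addition; 5 hr later the cleavable FRET substrate went on for 2 hr at room temperature, and fluorescence was read at two emissions.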
(In general: qHTS replaces the single test concentration by a dilution series.)

Experiment [2] is described as follows: Human pregnane X receptor (PXR) small molecule agonists, qHTS cell viability counter screen (AID 1346977). Further: nearly all actives have a fitted effect of over 50% in size. The settings on record: PXR-Luc HepG2 viability, CellTiter-Fluor, 24 h; series mostly up to 92.4 µM. Summed up: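 Tox21 qHTS format; PXR-Luc HepG2, 2,000/well, charcoal-stripped FBS 5%. Cpd exposure 24hr. Read: CellTiter-Fluor fluorescence, multiplexed with luciferase.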

The nature of experiment [3]: Caspase-3/7 induction in HepG2 cells by small molecules, qHTS assay (AID 1346978). Further: nearly all actives have a fitted effect of over 15% in size. To be noted: HepG2 caspase-3/7 activation, Caspase-Glo luminescence, 17 h; series mostly up to 92.4 µM. In outline: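 Caspase-3/7 induction was measured by Caspase-Glo 3/7 luminescence (30 min, room temperature) after a 17 hr compound exposure of wild-type HepG2 cells seeded at 2,000 per well and pre-incubated 5 hr.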

Experiment [4] in a line: Caspase-3/7 induction in CHO-K1 cells by small molecules, qHTS cell viability counter screen (AID 1346979). Further: nearly all actives have a fitted effect of over 35% in size. To be noted: CellTiter-Fluor fluorescence, 17 h; series mostly up to 92.4 µM. In outline: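 CellTiter-Fluor viability check, qHTS format: wild-type CHO-K1, 16hr compound treatment, 1hr reagent incubation, fluorescence read.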
A short description of experiment [5]: Caspase-3/7 induction in CHO-K1 cells by small molecules, qHTS assay (AID 1346980). Further: nearly all actives have a fitted effect of over 15% in size. The settings on record: CHO-K1 caspase-3/7 induction, Caspase-Glo luminescence, 17 h; series mostly up to 92.4 µM. In outline:
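Luminescent Caspase-Glo 3/7 read (30min, room temperature) quantified apoptosis induction. Cells were wild-type CHO-K1, treated with compound for 17hr at 37 C and 5% CO2.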

Experiment [6] is described as follows: Caspase-3/7 induction in HepG2 cells by small molecules, qHTS cell viability counter screen (AID 1346981). Further: nearly all actives have a fitted effect of over 30% in size. To be noted: CellTiter-Fluor fluorescence, 17 h; series mostly up to 92.4 µM. Summed up: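 Viability determined by CellTiter-Fluor fluorescence in HepG2 wells also used for the luminescent Caspase-Glo 3/7 read. Compounds were present for 16 hr at 37 C, 5% CO2 before reagent addition.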

In experiment [7] the target is Nuclear receptor subfamily 1 group I member 2 (Homo sapiens) (UniProt O75469). The experiment in a line: Human pregnane X receptor (PXR) small molecule agonists, qHTS assay (AID 1346982). Further: nearly all actives have a fitted effect of over 35% in size. Further: potency means the concentration at half of the fitted maximal effect. The settings on record: PXR-Luc HepG2, CYP3A4 luciferase reporter, 24 h; series mostly up to 92.4 µM. Summed up: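 Compound-induced hPXR transactivation of a CYP3A4 luciferase reporter was scored in HepG2 PXR-Luc cells over 24 hr at 37 C, 5% CO2, by luminescence.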
Nuclear receptor subfamily 1 group I member 2 (Homo sapiens), sequence (O75469 whole entry, looked up): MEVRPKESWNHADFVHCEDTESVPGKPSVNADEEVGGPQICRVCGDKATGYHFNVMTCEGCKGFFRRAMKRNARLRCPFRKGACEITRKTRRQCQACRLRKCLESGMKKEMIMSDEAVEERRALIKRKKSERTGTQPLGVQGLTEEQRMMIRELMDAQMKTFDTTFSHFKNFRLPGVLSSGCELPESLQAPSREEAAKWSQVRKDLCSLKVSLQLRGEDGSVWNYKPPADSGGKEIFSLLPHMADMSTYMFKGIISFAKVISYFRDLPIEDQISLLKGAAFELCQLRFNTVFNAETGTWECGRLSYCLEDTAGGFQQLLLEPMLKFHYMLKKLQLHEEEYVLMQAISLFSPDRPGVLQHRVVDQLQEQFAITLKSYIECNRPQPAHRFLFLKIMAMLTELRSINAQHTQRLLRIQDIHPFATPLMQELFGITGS

Experiment [8] deals with Thyrotropin-releasing hormone receptor (Homo sapiens) (UniProt P34981). The experiment in a line: qHTS assay to identify small molecule antagonists of the thyrotropin-releasing hormone receptor (TRHR) signaling pathway (AID 1346877; active means well fitted inhibition curve with a large enough effect in the repeat runs, not every such curve was filed as active). To be noted: TRHR-HEK293, TRH-induced calcium fluorescence, antagonist mode; series mostly up to 51.3 µM. In outline: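 Following an 18 h incubation at 37 °C and a 2 h calcium dye load, TRHR-HEK293 cells were exposed to compound (5 min, room temperature) and challenged with TRH, 1 nM final.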
Thyrotropin-releasing hormone receptor (Homo sapiens), sequence (P34981 whole entry, looked up): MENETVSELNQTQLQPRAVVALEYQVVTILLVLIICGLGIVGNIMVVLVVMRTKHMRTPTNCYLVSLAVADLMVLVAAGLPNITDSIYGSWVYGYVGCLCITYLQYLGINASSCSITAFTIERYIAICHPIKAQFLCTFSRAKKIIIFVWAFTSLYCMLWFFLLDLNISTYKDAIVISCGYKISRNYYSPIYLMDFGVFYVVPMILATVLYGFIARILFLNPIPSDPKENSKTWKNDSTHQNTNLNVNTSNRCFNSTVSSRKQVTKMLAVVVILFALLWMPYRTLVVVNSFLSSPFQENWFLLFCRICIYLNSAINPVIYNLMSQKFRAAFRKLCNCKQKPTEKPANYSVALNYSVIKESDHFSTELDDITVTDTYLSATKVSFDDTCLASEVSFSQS

For experiment [9] the target is unchanged. The experiment in a line: qHTS assay to identify small molecule agonists of the thyrotropin-releasing hormone receptor (TRHR) signaling pathway (AID 1346891; calls by dose curve). To be noted: TRHR-HEK293 calcium fluorescence, agonist mode; series mostly up to 57.6 µM. In outline: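 Screening of agonists relied on calcium signalling in HEK293 cells expressing human TRHR: dye loading 2 h at 37 °C preceded compound addition and a 3-min fluorescence time course.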

Experiment [10] has as its target Nuclear receptor subfamily 1 group I member 2 (Rattus norvegicus) (UniProt Q9R1A7). Put plainly: Rat pregnane X receptor (rPXR) activation by small molecules, qHTS assay (AID 1346983). Further: nearly all actives have a fitted effect of over 20% in size. Further: potency means the concentration at half of the fitted maximal effect. To be noted: rPXR luciferase reporter cells, One-Glo luminescence, 24 h; max activation: stronger effect = higher value. Summed up: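 Luminescent readout (One-Glo luciferase, 30 min room temperature) followed 24 hr compound treatment at 37 C of rPXR cells plated 2,000 per well and preincubated 5hr; qHTS format with compounds delivered in DMSO.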

This note sets out measurements from PubChem BioAssay (Tox21).

Values without a mark were called inactive. Records with an inconclusive call do not appear. Calls of active or inactive are those of the source. Unless noted, the call rests on the fitted dose curve; in most records, active means well fitted curve in the direction sought with a large enough effect in the repeat runs; inconclusive means weak or mixed curves; inactive means no such curve, though single readings can be large; an effect the other way counts as inactive or inconclusive.
On the % scale 0 is the no-effect control and ±100 the full control effect.

Nuclear receptor subfamily 1 group I member 2 (Rattus norvegicus), sequence (Q9R1A7 whole entry, looked up): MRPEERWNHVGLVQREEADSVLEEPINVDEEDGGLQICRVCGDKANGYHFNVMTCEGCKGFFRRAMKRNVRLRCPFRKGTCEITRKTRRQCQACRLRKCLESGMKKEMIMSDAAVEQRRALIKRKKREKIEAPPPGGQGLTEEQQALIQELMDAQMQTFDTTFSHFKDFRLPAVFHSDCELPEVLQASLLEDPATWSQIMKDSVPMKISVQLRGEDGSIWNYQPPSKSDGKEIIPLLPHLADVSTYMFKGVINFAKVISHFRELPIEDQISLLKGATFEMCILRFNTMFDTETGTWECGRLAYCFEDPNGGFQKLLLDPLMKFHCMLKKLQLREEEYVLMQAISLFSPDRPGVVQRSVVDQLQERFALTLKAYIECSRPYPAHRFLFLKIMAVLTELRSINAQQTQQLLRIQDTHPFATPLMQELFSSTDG

Regarding `COCc1nnc(-c2ccc[n+]([O-])c2)n1-c1c(Cl)c(Cl)cc2[nH]c(=O)c(=O)[nH]c12`, the molecule was called inactive in experiment [1], in experiment [2], in [3], in experiment [5] and in experiment [6]. The Potency result in [4] and in experiment [7] was “inactive” each time.
Take `CC(C)(C)C(=O)CC(=O)C(C)(C)C`: the molecule was called inactive in experiment [1], in experiment [8], in experiment [2], in experiment [3], in experiment [5] and in experiment [6]. Further, the Potency result in [9] and in experiment [7] was “inactive” throughout.
As for `CN(C)CCC[C@@]1(c2ccc(F)cc2)OCc2cc(C#N)ccc21`, the molecule was classed as inactive in experiment [1], in experiment [8], in experiment [3], in [5] and in [6]. The Potency entry in experiment [9], in experiment [4] and in experiment [7] was “inactive” in each case. Also, in [10], the max activation is -1.39%.
As to `CNC(=O)c1c(I)c(NC(C)=O)c(I)c(C(=O)O)c1I`, the result in experiment [1], in [8], in experiment [2], in experiment [3], in experiment [5] and in [6] was inactive. Besides, the Potency result in [9] and in [7] was “inactive” throughout.
Regarding `C[C@@H]1NC(=O)[C@@H](N)CNC(=O)[C@H](C2CCNC(N)=N2)NC(=O)/C(=C/NC(N)=O)NC(=O)[C@H](CNC(=O)C[C@@H](N)CCCN)NC1=O` (some centres undefined), the activation in [1] was 2.64% [at 0.29 µM]; in experiment [9] it was -0.265% [at 0.218 µM]; in experiment [7], -4.64% [at 0.349 µM]. The activity, negative = inhibition in [8] is -1.68% [at 0.194 µM]. Besides, the values for the activity change, negative = cytotoxicity in [2] and in [6] were -2.73% [at 0.349 µM] and -0.309% [at 0.349 µM], respectively. The caspase activation in [3] is -1.07% [at 0.349 µM]. Moreover, the caspase-3/7 activation in experiment [5] was 0.0211% [at 0.349 µM]. The max activation in [10] is -6.29%.
In the case of `O=c1[nH]c(=O)c2cn[nH]c2[nH]1`, the call in experiment [1], in experiment [8], in experiment [3], in experiment [5] and in [6] was inactive. The Potency entry in experiment [9] and in [4] was “inactive” in each case.
As for `CCCC(C)C(O)CC` (centres undefined), the molecule was classed as inactive in experiment [1], in [2], in experiment [3], in experiment [5] and in experiment [6]. Besides, the Potency result in experiment [4] and in experiment [7] was “inactive” in each case.
For the molecule `CC(C)(O)c1ccc(C(C)(C)O)cc1`, the call in [1], in experiment [2], in [3], in experiment [5] and in experiment [6] was inactive. Also, the Potency result in experiment [4] and in experiment [7] was “inactive” throughout.
For `CCCCCCCCCCCBr`, the molecule was classed as inactive in experiment [1], in experiment [8], in [2], in experiment [3], in experiment [5] and in [6]. The Potency entry in experiment [9] and in experiment [7] was “inactive” each time.
For the molecule `O=c1c(O)c(O)c1=O`, the molecule was classed as inactive in experiment [1], in experiment [2], in experiment [3], in experiment [5] and in experiment [6]. Further, the Potency result in experiment [4] and in experiment [7] was “inactive” in each case.
Consider `CCN(CC)CC`, for which the outcome in [1], in experiment [8], in experiment [2], in [3], in [5] and in experiment [6] was inactive. Moreover, the Potency result in experiment [9] and in experiment [7] was “inactive” in each case.
For the molecule `CC(C)C(C)C`, the molecule was classed as inactive in experiment [1], in experiment [2], in [3], in [5] and in experiment [6]. Moreover, the Potency result in experiment [4] and in experiment [7] was “inactive” in each case.
Take `O=C(CCBr)N1CCN(C(=O)CCBr)CC1`: the result in experiment [1], in experiment [8], in experiment [2], in experiment [3], in experiment [5] and in experiment [6] was inactive. Also, the Potency result in [9] and in experiment [7] was “inactive” throughout. Also, the max activation in experiment [10] is -2.92%.
Take `O=C1CCCc2c(O)cccc21`: the outcome in experiment [1], in experiment [2], in experiment [3], in experiment [5] and in experiment [6] was inactive. In addition, the Potency entry in experiment [4] and in experiment [7] was “inactive” throughout.
Regarding `CC(C)(C)OC=O`, the outcome in [1], in experiment [2], in experiment [3], in experiment [5] and in experiment [6] was inactive. Also, the Potency result in [4] and in experiment [7] was “inactive” throughout.
Turning to `Cc1cc2c(cc1CC(=O)c1sccc1S(=O)(=O)Nc1onc(C)c1Cl)OCO2`, the call in experiment [1], in experiment [2], in experiment [3], in experiment [5] and in experiment [6] was inactive. Also, the Potency result in [4] is “inactive”.
On to `NS(=O)(=O)c1cc2c(cc1C(F)(F)F)NCNS2(=O)=O`, for which the result in experiment [1], in [2], in experiment [3], in [5] and in experiment [6] was inactive. Moreover, the Potency entry in experiment [9] and in experiment [7] was “inactive” in each case. For the same molecule, the max activation in experiment [10] was -2.82%.
As to `CCOCCOCCOC(C)=O`, the molecule was called inactive in experiment [1], in [2], in experiment [3], in [5] and in [6]. For the same molecule, the Potency result in experiment [4] and in [7] was “inactive” each time.
For the molecule `Cc1nc2ccc(Cl)cc2[nH]1`, the result in experiment [1], in experiment [8], in [3] and in experiment [5] was inactive. In [9], the Potency result is “inactive”. Further, the Potency in experiment [7] is 12.2 µM (active).
In the case of `C=CC(=O)CC`, the call in [1], in experiment [2], in experiment [3], in experiment [5] and in [6] was inactive. The Potency result in [4] and in [7] was “inactive” each time.
As for `CCCCC(CC)COC(=O)CC#N` (centres undefined), the molecule was classed as inactive in experiment [1], in experiment [2], in [3], in experiment [5] and in experiment [6]. In addition, in experiment [4], the Potency entry was “inactive”. The Potency in [7] is 2.73 µM (active).
As for `CN(C)c1ccncc1`, the call in [1], in experiment [2], in experiment [3], in experiment [5] and in [6] was inactive. Also, the Potency entry in experiment [4] and in experiment [7] was “inactive” each time.
Regarding `CN1C(CCl)Nc2cc(Cl)c(S(N)(=O)=O)cc2S1(=O)=O` (centres undefined), the outcome in experiment [1], in experiment [2], in experiment [3], in [5] and in experiment [6] was inactive. Moreover, the Potency result in [4] and in experiment [7] was “inactive” each time. In experiment [10], the max activation is -9.91%.
For `CC(=O)Nc1ccc(OCCOCCOc2ccc(NC(C)=O)cc2)cc1`, the outcome in [1], in experiment [2], in [3], in [5] and in [6] was inactive. Besides, the Potency entry in [4] and in experiment [7] was “inactive” throughout. Further, in [10], the max activation was -0.187%.
In the case of `Cc1nnc(C(=O)NC(C)(C)c2nc(C(=O)NCc3ccc(F)cc3)c(O)c(=O)n2C)o1`, the result in experiment [8], in [2], in experiment [3], in experiment [5] and in [6] was inactive. Further, the Potency entry in experiment [9] and in [7] was “inactive” throughout.
In the case of `CC/C=C\CCCCCCCCCCOC(C)=O`, the call in experiment [1], in experiment [2], in experiment [3], in [5] and in experiment [6] was inactive.
On to `COC(=O)c1ccc(C(=O)O)cc1`, for which the result in [1], in [2], in experiment [3], in experiment [5] and in experiment [6] was inactive. Also, the Potency result in [7] is “inactive”.
`COc1ccc2cc(CCC(C)=O)ccc2c1`: the molecule was classed as inactive in experiment [1], in [2], in experiment [3], in experiment [5] and in [6]. Also, the figures for the Potency in [7] and in [10] were 10.6 µM (active) and 8.91 µM (active), respectively.
